Source: PubChem BioAssay (NCATS)
Inconclusive results are not listed. The source made the active and inactive calls. Unless noted, calls follow the shape of the dose curve; as a rule, active = well fitted curve in the direction sought with a large enough effect; inconclusive = small, poorly fitted or top-dose-only effect, or another doubt; inactive = no such curve, though single readings can be large; an effect the other way counts as inactive or inconclusive.

Tests used:
[1] = target: Cytochrome P450 3A4 (Homo sapiens) (UniProt P08684); test: qHTS Assay for Activators of Cytochrome P450 3A4 (AID 885); also: nearly all actives have a fitted effect of over 65% in size
Chain of Cytochrome P450 3A4 (Homo sapiens) (P08684 whole entry, looked up): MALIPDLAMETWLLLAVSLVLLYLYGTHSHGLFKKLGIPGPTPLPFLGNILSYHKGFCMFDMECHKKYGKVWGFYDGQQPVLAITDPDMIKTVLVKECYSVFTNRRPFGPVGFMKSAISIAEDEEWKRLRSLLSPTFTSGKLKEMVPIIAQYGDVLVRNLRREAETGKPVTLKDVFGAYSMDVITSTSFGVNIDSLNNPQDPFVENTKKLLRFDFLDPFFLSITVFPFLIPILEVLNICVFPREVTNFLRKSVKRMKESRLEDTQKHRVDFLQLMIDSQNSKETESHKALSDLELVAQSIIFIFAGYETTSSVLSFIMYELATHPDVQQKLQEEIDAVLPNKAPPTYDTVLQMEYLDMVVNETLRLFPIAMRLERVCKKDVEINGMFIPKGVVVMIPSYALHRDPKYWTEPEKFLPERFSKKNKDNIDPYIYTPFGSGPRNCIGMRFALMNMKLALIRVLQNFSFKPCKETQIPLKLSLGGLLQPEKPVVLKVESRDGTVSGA
How it was run: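 Activators are scored by enhanced luminescence from CYP3A4 conversion of luciferin-PPXE (25uM, equal to KM) to luciferin, after 60 min at RT with an NADPH-regenerating system.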

[2] = target: Muscarinic acetylcholine receptor M1 (Rattus norvegicus) (UniProt P08482); test: qHTS Assay for Antagonists of Acetylcholine Muscarinic M1 Receptor: Measurement of IP-One Response (AID 944); also: nearly all actives have a fitted effect of over 75% in size
Chain of Muscarinic acetylcholine receptor M1 (Rattus norvegicus) (P08482 whole entry, looked up): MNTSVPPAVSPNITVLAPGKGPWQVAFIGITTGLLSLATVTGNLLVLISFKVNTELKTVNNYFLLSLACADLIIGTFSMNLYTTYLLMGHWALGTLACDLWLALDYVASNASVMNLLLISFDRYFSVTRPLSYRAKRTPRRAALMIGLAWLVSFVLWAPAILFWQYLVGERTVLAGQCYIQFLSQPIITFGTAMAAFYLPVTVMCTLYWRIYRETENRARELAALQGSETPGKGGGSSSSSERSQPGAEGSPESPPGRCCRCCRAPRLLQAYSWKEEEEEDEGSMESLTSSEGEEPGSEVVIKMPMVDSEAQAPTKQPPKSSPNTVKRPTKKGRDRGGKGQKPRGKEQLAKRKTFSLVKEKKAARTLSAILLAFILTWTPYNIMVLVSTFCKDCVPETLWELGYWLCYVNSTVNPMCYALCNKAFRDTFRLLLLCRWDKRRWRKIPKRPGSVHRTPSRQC
How it was run: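 Antagonist mode with rat M1 receptor transfected into CHO cells. Compound is added first for 10 min, carbachol at its EC80 follows for 30 min, and lysis reagents then allow TR-FRET detection of accumulated IP1.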

[3] = S16 Schwann cell PMP22 intronic element firefly luciferase assay (AID 624032); also: nearly all actives have a fitted effect of over 30% in size; also: potency is read from the fitted curve at half-maximal effect
How it was run: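 Luciferase reporter of PMP22 intronic-element expression in stably transfected S16 rat Schwann cells, read by ONE-Glo luminescence after 24 h compound exposure at 37 C. Activity scaled between DMSO (0%) and positive-control PTC124; concentration-effect curves quality-classified.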

[4] = S16 Schwann cell PMP22 intronic element beta-lactamase assay (AID 624044; calls by dose curve; also: nearly all actives have a fitted effect of over 15% in size)
How it was run: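 Beta-lactamase reporter under a PMP22 intronic regulatory element in stable S16 rat Schwann cells; 24 h compound exposure. 460 nm blue signal normalized between DMSO (0%) and potassium clavulanate, with 535 nm FRET tracking viability; curves classed by r2 and response.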

[5] = test system: ATS95; test: qHTS profiling for inhibitors of Plasmodium falciparum proliferation (AID 504749); also: nearly all actives have a fitted effect of over 60% in size; also: potency is read from the fitted curve at half-maximal effect; conditions: P. falciparum in erythrocytes, SYBR Green DNA, 72 h; series mostly up to 12.8 µM
How it was run: (§1)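 SYBR Green fluorescence of parasite DNA, read after lysis and overnight dark incubation, measured growth over 72 h in erythrocyte culture at 0.3% parasitemia and 2.5% hematocrit. Data normalised to DMSO and 0.29 uM artemisinin, with plate-drift correction.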

[6] = test system: CP192; test: as above; conditions: P. falciparum in erythrocytes, SYBR Green DNA, 72 h; series mostly up to 28.7 µM
How it was run: as §1

[7] = test system: CP194; test: as above; conditions: P. falciparum in erythrocytes, SYBR Green DNA, 72 h; series mostly up to 12.8 µM
How it was run: as §1

[8] = test system: CP203; test: as above; conditions: P. falciparum in erythrocytes, SYBR Green DNA, 72 h; series mostly up to 12.8 µM
How it was run: as §1

[9] = test system: CP215; test: as above; conditions: P. falciparum in erythrocytes, SYBR Green DNA, 72 h; series mostly up to 28.7 µM
How it was run: as §1

[10] = test system: CP260; test: as above; conditions: P. falciparum in erythrocytes, SYBR Green DNA, 72 h; series mostly up to 12.8 µM
How it was run: as §1

[11] = test system: CP266; test: as above; conditions: P. falciparum in erythrocytes, SYBR Green DNA, 72 h; series mostly up to 28.7 µM
How it was run: as §1

[12] = test system: CP297; test: as above; conditions: P. falciparum in erythrocytes, SYBR Green DNA, 72 h; series mostly up to 12.8 µM
How it was run: as §1

[13] = test system: TAB109; test: as above; conditions: P. falciparum in erythrocytes, SYBR Green DNA, 72 h; series mostly up to 12.8 µM
How it was run: as §1

[14] = qHTS Assay for Identification of Small Molecule Agonists for Thrombopoietin (TPO) Signaling Pathway (AID 917)
How it was run: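 Stimulation at the TPO EC50 (26 pM final) was used to detect activators. Ba/F3 mouse cells bearing human TPO receptor and a luciferase reporter under the Glycoprotein IIb promoter were exposed to compounds for 24 hrs at 37 C.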

[15] = test system: 3D7; test: qHTS profiling for inhibitors of Plasmodium falciparum proliferation (AID 504749); also: nearly all actives have a fitted effect of over 60% in size; also: potency is read from the fitted curve at half-maximal effect; conditions: P. falciparum in erythrocytes, SYBR Green DNA, 72 h; series mostly up to 12.8 µM
How it was run: as §1

[16] = test system: DIV14; test: as above; conditions: P. falciparum in erythrocytes, SYBR Green DNA, 72 h; series mostly up to 12.8 µM
How it was run: as §1

[17] = test system: DIV17; test: as above; conditions: P. falciparum in erythrocytes, SYBR Green DNA, 72 h; series mostly up to 12.8 µM
How it was run: as §1

[18] = test system: GB4; test: as above; conditions: P. falciparum in erythrocytes, SYBR Green DNA, 72 h; series mostly up to 12.8 µM
How it was run: as §1

[19] = test system: PAD; test: as above; conditions: P. falciparum in erythrocytes, SYBR Green DNA, 72 h; series mostly up to 12.8 µM
How it was run: as §1

[20] = test system: W2; test: as above; conditions: P. falciparum in erythrocytes, SYBR Green DNA, 72 h; series mostly up to 12.8 µM
How it was run: as §1

Measured: Potency

Cn1cccc1C(=O)N1CCC2(CCCN(C(=O)Nc3cccc(F)c3)C2)CC1
inactive: [1]

COc1ccccc1CN1CC[C@@]2(CCCN(C(=O)c3ccco3)C2)C1
inactive: [1]

CN(C)C(=O)c1ccc(-c2nc(NCc3cccnc3)c3ccccc3n2)cc1
inactive: [1]

C[C@@H](CCc1ccccc1)NC[C@H](O)c1ccc(O)c(C(N)=O)c1
not listed: [1] | [14] | [15] | [16] | [17] | [18] | [19] | [20]
inactive: all other assays above

O=C(c1ccccc1)c1ccc2n1CC[C@H]2C(=O)O
not listed: [1] | [11] | [12]
inactive: all other assays above

C[C@@H]1COc2c(N3CCN(C)CC3)c(F)cc3c(=O)c(C(=O)O)cn1c23
not listed: [1] | [4] | [10] | [20]
inactive: all other assays above

CCCCCN(CCCCC)C(=O)[C@H](CCC(=O)O)NC(=O)c1ccc(Cl)c(Cl)c1
inactive: [1] | [14] | [2]

C[C@@H]1c2cccc(O)c2C(O)=C2C(=O)[C@@]3(O)C(O)=C(C(N)=O)C(=O)[C@@H](N(C)C)[C@@H]3[C@@H](O)[C@@H]21
active: [20] 4260 nM
inactive: [14] | [2] | [3] | [4] | [6] | [9]

CC[C@]1(C)CC(=O)NC1=O
not listed: [1] | [2] | [8]
inactive: all other assays above

O[C@@](CCN1CCCCC1)(c1ccccc1)C1CCCCC1
inactive: [1] | [14]

CC(=O)OCC1=C(C(=O)O)N2C(=O)[C@@H](NC(=O)Cc3cccs3)[C@@H]2SC1
inactive: [1] | [14] | [2]

COc1ccc(-c2nc3cnc(N4CCNCC4)nc3n(C3CC3)c2=O)cc1
inactive: [1]

CC(C)(C)NC[C@H](O)c1cc(O)cc(O)c1
not listed: [1] | [2] | [3] | [4] | [13] | [16]
inactive: all other assays above

c1ccc([C@@H]2CN3CCSC3=N2)cc1
inactive: [14] | [2]

CN1C(=O)CC[C@@H]1c1cccnc1
inactive: [1] | [2]

CC(=O)OCC1=C(C(=O)O)N2C(=O)[C@@H](NC(=O)CSc3ccncc3)[C@@H]2SC1
inactive: all assays above

NC(=O)c1cc[n+](CC2=C(C(=O)O)N3C(=O)[C@@H](NC(=O)[C@H](c4ccccc4)S(=O)(=O)[O-])[C@@H]3SC2)cc1
active: [15] 1120 nM | [5] 3550 nM | [10] 1410 nM | [12] 6420 nM | [16] 721 nM | [17] 572 nM | [18] 907 nM | [19] 1410 nM | [13] 1410 nM | [20] 510 nM
inactive: [14] | [3] | [4]

CCCN[C@@H](C)C(=O)Nc1ccccc1C
not listed: [1] | [2] | [11]
inactive: all other assays above

CO/N=C(\C(=O)N[C@@H]1C(=O)N2C(C(=O)O)=C(COC(C)=O)CS[C@@H]12)c1csc(N)n1
not listed: [1]
inactive: all other assays above

Cc1cccc(C)c1OC[C@H](C)N
inactive: [14] | [2]

N[C@H](C(=O)N[C@@H]1C(=O)N2C(C(=O)O)=C(Cl)CS[C@@H]12)c1ccccc1
inactive: [1] | [14]

C[C@@H](COc1ccccc1)N(CCCl)Cc1ccccc1
inactive: [14]

O=C(C1CCCCC1)N1CC(=O)N2CCc3ccccc3[C@@H]2C1
active: [3] 36100 nM
inactive: [4]

O=C(O)CNC(=O)[C@@H](CS)Cc1ccccc1
inactive: [14]

CCn1cc(C(=O)O)c(=O)c2cc(F)c(N3CCN[C@@H](C)C3)c(F)c21
not listed: [1] | [13]
inactive: all other assays above
